Measurements as given in PubChem BioAssay.
Several values for one entry are separate records, joined by “and”; a condition that tells them apart may be missing. Identical values can stand only once. Inconclusive results are not listed. Activity calls are given as the source filed them.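 Rule for the calls, unless noted: active = compound raises insulin release from rat beta cells at 5 mM glucose, no numeric limit stated; inactive = the rest.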

Key:
[1] = stimulators of insulin release from INS-1E, primary screen, cell-based, 5 mM glucose, NPC library (AID 1117329); settings: rat INS-1E insulin secretion, at 10 µM, stronger effect = higher value
[2] = growth inhibition of GSK3B-pretreated HCT116 cells – cell-based, CellTiter-Glo, 0.2 to 20 µM (AID 1117336;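 active = compounds lowering colon cancer cell viability after pretreatment blocking the GSK3B kinase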); settings: HCT116 viability after GSK3B inhibitor, at 20 µM, stronger effect = higher value
[3] = inhibition of endothelial tube formation, primary screen, imaging, VEGF stimulated, CD31 staining, tube area, NPC library (AID 1117340;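 active = compound that reduces growth-factor-driven endothelial tube area in a mixed cell culture, no cutoff stated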); settings: VEGF-stimulated ADSC/ECFC co-culture, at 10 µM, stronger effect = higher value
[4] = glucagon-like peptide 1 release enhancers, primary assay, NCI-H716 cell line, NPC library (AID 1117341;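 active = compound raises GLP1 secretion from the human gut endocrine cells, with no numeric limit stated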); settings: NCI-H716 cells, at 10 µM, stronger effect = higher value
[5] = HCT116 colon cancer cell growth inhibition, primary screen, CellTiter-Glo luminescence, NPC library (AID 1117342;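 active = compounds that lower survival of HCT116 colon cancer cells in the luminescence readout, no numeric limit stated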); settings: at 20 µM (top of the series)
[6] = CellTiter-Glo luminescent readout of SW480 viability loss, NPC library primary (AID 1117343;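 active = compounds that lower viability of the colon cancer cells in the luminescence readout, with no numeric limit stated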); settings: CellTiter-Glo luminescence; at 20 µM (top of the series)
[7] = decreased DLD-1 cellular survival, CellTiter-Glo luminescent readout, NPC compound collection, primary HTS (AID 1117346;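 active = compounds that lower survival of DLD-1 colon cancer cells in the luminescence readout, no cutoff given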); settings: DLD-1 viability, CellTiter-Glo luminescence; at 20 µM (top of the series)
[8] = modulation of C. elegans fzo-1 (AID 1259413; call rule not given here;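 note: fzo-1 mutant C. elegans worms in liquid wells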); settings: C. elegans fzo-1 modulator screen, mean read-out; stronger effect = higher value
[9] = test system: Aerobactin synthetase IucA (Klebsiella pneumoniae); experiment: IucA aerobactin synthetase inhibitors, biochemical, Tocris library, absorbance (AID 1345561; call rule not given here;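 note: 100% = enzyme without compound and 0% = no enzyme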); settings: purified IucA enzyme assay, absorbance (OD) read-out; stronger effect = lower value;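 tested at 8 µM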
[10] = differential killing of epithelial or mesenchymal cells, primary screen, imaging, PC-3E GFP, TEM4-18 mCherry, co-culture (AID 1345086;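 active = compounds killing one labelled cell type while sparing the other, by normalised counts and ratio limits, not self-fluorescent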;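 for all read-outs here: cells exposed to compound for 72 h before imaging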;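 for red/green cell ratio (normalised): normalised mesenchymal count divided by normalised epithelial count so high means epithelial killing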); settings: imaging cell counts, at 1 µM; for red/green cell ratio (normalised): actives lie on both sides, counts scaled to control wells, 1 = unselective
[11] = growth inhibition of DIPG glioma cells, dose response, cell-based, SU-DIPG-XIII, MIPE4.0, CellTiter-Glo, qHTS (AID 1347061; cut-off not given, nearly all actives have AC50 up to about 37 µM;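 note: cells exposed to compound for 48 hours before readout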); settings: SU-DIPG-XIII viability, CellTiter-Glo ATP luminescence
[12] = growth inhibition of DIPG glioma cells, dose response, cell-based, JHH-DIPG-1, MIPE4.0, CellTiter-Glo, qHTS (AID 1347062; cut-off not given, nearly all actives have AC50 up to about 27 µM;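 for AC50: cells exposed to compound for two days before readout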); settings: JHH-DIPG-1 viability, CellTiter-Glo ATP luminescence
[13] = growth inhibition of DIPG glioma cells, dose response, cell-based, SU-DIPG-IV, MIPE4.0, CellTiter-Glo, qHTS (AID 1347063; cut-off not given, nearly all actives have AC50 up to about 30 µM;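 note: compound exposure lasted 48 hours before the viability readout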); settings: SU-DIPG-IV viability, CellTiter-Glo ATP luminescence
[14] = growth inhibition of DIPG glioma cells, dose response, cell-based, SU-DIPG-XIII, MIPE5.0, CellTiter-Glo, qHTS (AID 1347064; cut-off not given, nearly all actives have AC50 up to about 23 µM;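 for AC50: cells exposed to compound for 48 hours before the viability read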); settings: SU-DIPG-XIII viability, CellTiter-Glo ATP luminescence
[15] = growth inhibition of DIPG glioma cells, dose response, cell-based, SU-DIPG-XVII, MIPE5.0, CellTiter-Glo, qHTS (AID 1347060; cut-off not given, nearly all actives have AC50 up to about 26 µM;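 for AC50: cells exposed to compound for 48 hours before viability readout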); settings: SU-DIPG-XVII viability, CellTiter-Glo ATP luminescence
[16] = measured here: epithelial PC-3E GFP cell survival
[17] = measured here: mesenchymal TEM4-18 mCherry cell survival

CCN(CC)CC1CCCCN1CC(=O)N1c2ccccc2C(=O)Nc2cccnc21 (centres undefined)
inactive: insulin secretion stimulation [1] 4% | viability decrease [2] -12.6% | tube area decrease [3] -28.2% | GLP1 secretion stimulation [4] 7.7% | inhibition of viability [5] 1.17% | viability decrease (inhibition) [6] -3.8% | viability decrease (inhibition) [7] 6.8% | mean signal [8] 227 | remaining activity [9] 116%

C/C=C1\[C@H]2C=C(C)C[C@]1(N)c1ccc(=O)[nH]c1C2
1.18: normalised cell number [10, 17]
0.97: normalised cell number [10, 16]
inactive: insulin secretion stimulation [1] 1.5% | viability decrease [2] 10.5% | tube area decrease [3] 0.1% | GLP1 secretion stimulation [4] 3.9% | inhibition of viability [5] 3.1% | viability decrease (inhibition) [6] -14.7% | viability decrease (inhibition) [7] 0.1% | red/green cell ratio (normalised) [10] 1.22

CCOc1cc(N)c(Cl)cc1C(=O)NCC1CN(Cc2ccc(F)cc2)CCO1 (centres undefined)
active: viability decrease [2] 71.6%
inactive: insulin secretion stimulation [1] -0.4% | tube area decrease [3] 5.1% | GLP1 secretion stimulation [4] 4.9% | inhibition of viability [5] 46.1% | viability decrease (inhibition) [6] 44.8% | viability decrease (inhibition) [7] 24% | mean signal [8] 261 | outcome [11] | outcome [12] | outcome [13] | outcome [14]

C[n+]1c2cc(N)ccc2cc2ccc(N)cc21 (tested in a mixture with another compound)
active: viability decrease [2] 70.5% | inhibition of viability [5] 83.8% | viability decrease (inhibition) [6] 68.8% | viability decrease (inhibition) [7] 95.2%
0.56: normalised cell number [10, 16]
0.28: normalised cell number [10, 17]
inactive: insulin secretion stimulation [1] 0.4% | tube area decrease [3] -105% | GLP1 secretion stimulation [4] 5.7% | red/green cell ratio (normalised) [10] 0.5

Cc1ccc(NC(=O)c2ccc(CN3CCN(C)CC3)cc2)cc1Nc1nccc(-c2cccnc2)n1
active: viability decrease [2] 94.3% | inhibition of viability [5] 98% | viability decrease (inhibition) [6] 97.6% | viability decrease (inhibition) [7] 88.8%
inactive: insulin secretion stimulation [1] -3.1% | tube area decrease [3] -31% | GLP1 secretion stimulation [4] 13.7% | mean signal [8] 251 | outcome [12] | outcome [13]

O=c1[nH]cnc2c1ncn2[C@H]1CC[C@@H](CO)O1
inactive: insulin secretion stimulation [1] 3.9% | viability decrease [2] -9% | tube area decrease [3] -4.4% | GLP1 secretion stimulation [4] 3.6% | inhibition of viability [5] -3.4% | viability decrease (inhibition) [6] -7.8% | viability decrease (inhibition) [7] -6.1% | mean signal [8] 237 | outcome [11]

Cc1ccsc1C(=CCCN1CCC[C@@H](C(=O)O)C1)c1sccc1C
inactive: insulin secretion stimulation [1] 0.1% | viability decrease [2] -15.1% | tube area decrease [3] -6.2% | GLP1 secretion stimulation [4] 2.2% | inhibition of viability [5] 25% | viability decrease (inhibition) [6] -16.3% | viability decrease (inhibition) [7] 2.5% | mean signal [8] 213 | outcome [15] | outcome [14]

CN(C)CC/C=C1/c2ccccc2COc2ccc(CC(=O)O)cc21
inactive: insulin secretion stimulation [1] 1.85% | viability decrease [2] -0.6% | tube area decrease [3] 5.6% | GLP1 secretion stimulation [4] -0.7% | inhibition of viability [5] 3.7% | viability decrease (inhibition) [6] -7.7% | viability decrease (inhibition) [7] 7.1% | mean signal [8] 251 | outcome [15] | outcome [11] | outcome [12] | outcome [14]

Cc1c(Nc2ncccc2C(=O)O)cccc1C(F)(F)F
active: viability decrease (inhibition) [6] 75.8%
1.12 and 1.03: normalised cell number [10, 17]
1.09 and 1.11: normalised cell number [10, 16]
inactive: insulin secretion stimulation [1] -1.5% | viability decrease [2] -24.9% | tube area decrease [3] 5.8% | GLP1 secretion stimulation [4] -1.7% | inhibition of viability [5] 0.73% | viability decrease (inhibition) [7] 21.9% | red/green cell ratio (normalised) [10] 1.03 and 0.93

CC(=O)[C@]1(O)Cc2c(O)c3c(c(O)c2[C@@H](O[C@H]2C[C@H](N)[C@H](O)[C@H](C)O2)C1)C(=O)c1ccccc1C3=O
inactive: insulin secretion stimulation [1] -1.8% | GLP1 secretion stimulation [4] -0.2% | mean signal [8] 267
active: viability decrease [2] 84% | tube area decrease [3] 85.6% | inhibition of viability [5] 68.9% | viability decrease (inhibition) [6] 84.7% | viability decrease (inhibition) [7] 85.5% | AC50 [15] 372 nM | AC50 [11] 3320 nM | AC50 [12] 526 nM | AC50 [13] 662 nM | AC50 [14] 11800 nM

Cn1c(NCCN(CCO)CCCc2ccc([N+](=O)[O-])cc2)cc(=O)n(C)c1=O
inactive: insulin secretion stimulation [1] -5.7% | viability decrease [2] 38.3% | tube area decrease [3] 1.8% | GLP1 secretion stimulation [4] 2.9% | inhibition of viability [5] 26.6% | viability decrease (inhibition) [6] 44.3% | viability decrease (inhibition) [7] 14.1% | mean signal [8] 242 | outcome [15] | outcome [14]
active: AC50 [13] 20900 nM

CN(C)CCCSc1ccccc1NC(=O)/C=C/c1ccccc1
inactive: insulin secretion stimulation [1] 9.9% | viability decrease [2] -78.5% | tube area decrease [3] 23.1% | GLP1 secretion stimulation [4] 3.9% | inhibition of viability [5] 25.5% | viability decrease (inhibition) [6] 5.3% | viability decrease (inhibition) [7] -18% | mean signal [8] 241 | remaining activity [9] 115%

CCN1CCC[C@H]1CNC(=O)c1cc(S(N)(=O)=O)ccc1OC
inactive: insulin secretion stimulation [1] 1% | viability decrease [2] -4.3% | tube area decrease [3] 10.5% | GLP1 secretion stimulation [4] -3% | inhibition of viability [5] -5.3% | viability decrease (inhibition) [6] -4.8% | viability decrease (inhibition) [7] -5.7% | mean signal [8] 274 | remaining activity [9] 123%
